In PubChem BioAssay AID1259423 (Fisher Drug Discovery Resource Center, 2018):
“And” between values parts separate entries of the source, which are not always exact repeats. Equal entries are not always repeated. The whole screen tested about 270,000 compounds, of which about 410 (0.15%) were called active. No stated cut-off is given here; in the data, active means activation above about 40%; inactive means the rest, inconclusive results apart. Many of the other results were omitted from the sample, so actives are more common in it than they were.

System: Aedes aegypti neuropeptide Y-like receptor 7 (NPYLR7)
Experiment: agonists of mosquito NPYLR7 receptor, primary screen, cell-based, Aedes aegypti, calcium fluorescence, mosquito biting behavior (AID 1259423);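 further: 0% = vehicle and 100% = reference agonist at the receptor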
Details: HEK293T NPYLR7/Galpha15, GCaMP6s calcium fluorescence, at 10 µM, stronger effect = higher value
[1] = measured here: Max-Min RFU normalised activation

Compound | activation | activation [1]
O=C1NC(c2ccc(Cl)cc2)C(C(=O)c2ccccc2)C(O)(C(F)(F)F)N1 (stereo unspecified) | -3.23% (inactive) | -4.42%
CCOc1ccc(NC(=O)CSc2nc3c(c(=O)n2CCOC)SC(C)C3)cc1 (stereo unspecified) | 3.32% (inactive) | 0.972%
Cc1cc2nc3c(=O)[nH]c(=O)nc-3n(C[C@H](O)[C@H](O)[C@H](O)CO)c2cc1C | 71.4% (active) | 64.2%
COc1cc2c(cc1O)[C@@H](Cc1ccc(O)cc1)[N+](C)(C)CC2 | 5.5% (inactive) | -4.18%
CC(C)(Oc1ccc(Cl)cc1)C(=O)Nn1cnc2c(cnn2-c2ccccc2)c1=O | 2.94% (inactive) | -1.1%
COc1cccc(/C=C2\Oc3c(ccc4c3CN(Cc3ccncc3)CO4)C2=O)c1 | 66.8% (active) | 55.3%
C(=C\c1nn2c(CN3CCCCC3)nnc2s1)/c1ccccc1 | 1.3% (inactive) | 0.534%
N#CCc1nc2ncc(Br)cc2[nH]1 | -4.5% (inactive) | -5.31%
COc1cc2c(cc1OC)C(c1ccccc1)N(C(=O)c1cc3c(s1)-c1ccccc1OC3)CC2 (stereo unspecified) | -0.991% (inactive) | 6.66%
O=c1[nH]c(=O)n(Cc2cccc(OC(F)F)c2)cc1Cl | 0.422% (inactive) and -19.6% (inactive) | -0.254% and -21%
CC(C(=O)O)N1C(=O)/C(=C/c2ccc(N(C)C)cc2)SC1=S (stereo unspecified) | 64.5% (active) | 54.2%
COc1cccc(OC)c1-c1cnnc(NCCN2CCCc3ccccc32)n1 | 19.3% (inactive) | 11.8%
O=C(CNCCN1CCOCC1)N(Cc1ccccc1)Cc1cccs1 | -7.58% (inactive) | -12.6%
Cc1ccc(Cl)cc1NC(=O)CN1C(=O)c2ccc([N+](=O)[O-])cc2C1=O | -3.83% (inactive) | -10.3%
Cc1c(C(=O)NCc2ccc(C#N)cc2)sc(=O)n1Cc1ccc(C(=O)N(C)C)cc1 | 2.34% (inactive) | -0.426%
CC(C(=O)O)N1C(=O)/C(=C/c2ccccn2)SC1=S (stereo unspecified) | -2.67% (inactive) | -6.6%
COc1ccc(-c2nc(NC(=O)C3CCCC3)sc2C)cc1 | -2.08% (inactive) | 2.65%
Cc1c(F)cccc1C(=O)N1CCOC(c2ccccc2)C1 (stereo unspecified) | 0.877% (inactive) | -1.3%
O=S(=O)(Nc1ccccc1OC(F)F)c1ccccc1F | -1.67% (inactive) | -2.18%
COc1ccc(C)c2sc(N(Cc3ccccc3)C(=O)c3ccc([N+](=O)[O-])o3)nc12 | 3.04% (inactive) | 0.795%
O=C(O)CCC(=O)Nc1nc2c(s1)CCCC2 | 1.28% (inactive) | -0.361%
N#Cc1cc2cc(Cl)cc(Cl)c2oc1=O | 189% (active) | 162%
Cc1nc2c(=O)n(CC(=O)Nc3ccc(F)cc3)nc(-c3ccc(F)cc3)c2s1 | -3.19% (inactive) | -5.39%
Clc1ccc(-c2noc3c2CN(CCn2cc(Cl)cn2)CC3)cc1 | 74.9% (active) | 54.3%
C/C=C\COC1CCCN(C(=O)COc2ccc(Cl)cc2)C1 (stereo unspecified) | -4.16% (inactive) | -5.2%
CCOC(C)c1noc(CNC2(c3noc(CC)n3)CCCC2)n1 (stereo unspecified) | 3.73% (inactive) | 1.21%
CCN1C(=O)CSC1=C(C#N)C(N)=O | 4.07% (inactive) | -0.252%

Compound | activation | activation [1]
Cc1cccc(C(=O)O/N=C\c2ccc(Br)cc2)c1 | 0.973% (inactive) | 3.02%
O=C1NC(c2ccc3c(c2)OCO3)C(C(=O)c2ccccc2)C(O)(C(F)(F)F)N1 (stereo unspecified) | 42.8% (active) | 72%
CCOC(=O)Nc1cc(=O)c2cc(C)ccc2o1 | 0.463% (inactive) | -6.18%
COc1c(C=NNC(=O)c2cc(Br)ccc2O)sc2ccccc12 | -6.22% (inactive) | -11.5%
COCCNCC(=O)N(Cc1ccccc1)Cc1ccc(C)s1 | -5.15% (inactive) | -13.2%
CC(C)CNC(=O)c1ccc2c(=O)n(Cc3ccccc3)c3nn(CC(N)=O)c(=O)n3c2c1 | 2.33% (inactive) | -0.424%
Cc1ccccc1-c1noc(CN2CCN(C(=O)c3cc(C4CC4)[nH]n3)CC2)n1 | 0.903% (inactive) | 0.506%
CCOC(=O)Cc1csc(=Nc2ccc(OC)cc2)n1CCO | -15.9% (inactive) | -20.5%
Cc1ccc(CN(CCN2CCOCC2)CC(O)c2ccccc2)s1 (stereo unspecified) | 1.67% (inactive) | 15.8%
CCOC(=O)c1ccc2c(c1)nc(SCc1cccc(C(=O)OC)c1)n2Cc1cccc(F)c1 | -6.01% (inactive) | -4.5%
CCN(CC)c1ccc2cc(-c3nnc(Nc4ccccc4F)s3)c(=O)oc2c1 | -10.4% (inactive) | -12.8%
COc1cc(C(=O)N2CCOC(c3ccccc3)C2)cc(OC)c1C (stereo unspecified) | 77.6% (active) | 58.9%
CC1CCN(C(=O)C(C)Nc2ccc3c(c2)OCO3)CC1 (stereo unspecified) | 3.12% (inactive) | 1.09%
COc1ccc(OCC(O)CN(Cc2cccn2C)CC2CCCO2)cc1 (stereo unspecified) | 18.8% (inactive) | 19.6%
COc1ccc(C2SCCN2C(=O)c2cc3cc(Br)ccc3oc2=O)cc1 (stereo unspecified) | 1.99% (inactive) | -4.59%
CC(C)N(CC1CCC(=O)N1)C(=O)c1cc(Cl)c[nH]c1=O (stereo unspecified) | -1.21% (inactive) | -6.03%
O=C(Nc1cc(F)c(N2CCCC2)c(F)c1)C1Cc2ccccc2O1 (stereo unspecified) | 2.58% (inactive) | 0.532%
Fc1ccc(N2CCC(N3CCCC(Nc4ccccc4)C3)CC2)cc1 (stereo unspecified) | -4.09% (inactive) and -0.074% (inactive) | -9.41% and 0.61%
NC(=O)CN1C(=O)COc2ccccc21 | -19.8% (inactive) | -26.8%
COc1ccc(Cl)c2sc(N(CCN(C)C)C(=O)c3cc(C)n(C)n3)nc12 | 1.87% (inactive) | 0.849%
Cc1csc(=O)n1CCC(=O)OC(C)C(N)=O (stereo unspecified) | 1.77% (inactive) | 0.428%
COc1cc(/C=C2/C(=O)N(c3ccc(Cl)c(Cl)c3)N=C2C)cc(Br)c1O | -1.16% (inactive) | 5.59%
COC(=O)Cn1cc(C=C(C#N)C(=O)NCCc2c[nH]c3ccccc23)c2ccccc21 | 1.04% (inactive) | 1.01%
O=C(O)c1[nH]ncc1CN1CCc2onc(-c3ccc(C(F)(F)F)cc3)c2C1 | 78.5% (active) | 41.2%
Cc1c(-c2ccccc2)c(=O)oc2c3c(ccc12)OCN(Cc1cccnc1)C3 | -8.96% (inactive) | -15.9%
O=c1oc2c(Cl)cc(Cl)cc2cc1-c1nnc(Nc2ccccc2F)s1 | 3.96% (inactive) | 1.58%
